In PubChem BioAssay (NCI) one finds growth data, which are given here for eight molecules.

Compounds without any hit were thinned out: in the full panel of roughly 83,000, 20% have a hit.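 Testing used 96-well plates and a 48-hour single-concentration exposure. Example: -40 means 40% of the starting cells died.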 A number with no mark means an inactive call. Active and inactive are the calls of the source. The calls were made as follows: active = growth percent below 10; inactive = the rest.

What all share (test): NCI-60 one-dose screen, 48 h (100 = growth as untreated, 0 = no growth, -100 = all killed)
Common to all, as to details: 10 µM unless noted

Assay [1] relates to SK-MEL-2 melanoma.
In assay [2] the test system is EKVX NSCLC.
Assay [3] has as its system SN12C renal.
Assay [4] concerns UO-31 renal.
The test system of assay [5] is TK-10 renal.
For assay [6], the system named is ACHN renal.
For assay [7], the system named is CAKI-1 renal.
Assay [8] relates to A498 renal.
Assay [9] relates to CCRF-CEM leukemia.
The subject of assay [10] is MOLT-4 leukemia.
Assay [11] has as its system SR leukemia.
Assay [12] concerns RPMI-8226 leukemia.
Assay [13] has as its system OVCAR-8 ovarian.
In assay [14] the test system is OVCAR-5 ovarian.
Assay [15] relates to OVCAR-4 ovarian.
For assay [16], the system named is SK-OV-3 ovarian.
Assay [17] deals with IGROV1 ovarian.
For assay [18], the system named is OVCAR-3 ovarian.
Assay [19] concerns HS 578T breast.
The test system of assay [20] is NCI/ADR-RES ovarian.

On to `COc1ccc(N=C2NN=C(c3ccc(F)cc3)CS2)cc1OC`, for which the growth in assay [1] is 66.4%; in assay [2], 99%; in assay [3] it was 98.1%; in assay [4], 44.2%; in [5], 89.8%; in assay [6], 93.7%. The growth in [7] is 84.9%; in assay [8], 86.1%; in assay [9], 81.8%; in assay [10], 73.4%; in assay [11], 53%; in assay [12] it was 74.4%. The growth in assay [13] was 105%; in assay [14], 85.7%; in [15] it was 103%; in assay [16], 104%; in assay [17] it was -11.7% (active); in assay [18], 96.6%. The growth in assay [19] is 110%; in [20] it was 97.6%.
Turning to `O=[N+]([O-])c1cccc(-c2cc(-c3cc(Br)ccc3O)[nH]n2)c1`, the growth is 24% in assay [1]; 18.1% in [2]; 24.8% in assay [3]; 20.1% in assay [4]; 12.5% in assay [5]; 10.2% in [6]. Further, the growth was 40.5% in assay [7]; 40% in assay [8]; 8.04% (active) in assay [9]; 4.68% (active) in assay [10]; 19.7% in assay [11]; -2.85% (active) in [12]. For the same molecule, the growth was 33.9% in [13]; 55.4% in assay [14]; 16.3% in [15]; 30.6% in assay [16]; 13.7% in [17]; 2.12% (active) in [18]. Moreover, the growth is 46.6% in assay [19] and 19.2% in assay [20].
`N#CC1=C(N)n2nc(-c3ccncc3)nc2NC1c1cccc2ccccc12` (stereo not drawn): the growth is 96.3% in [1]; 71.7% in assay [2]; 96.6% in [3]; 58.1% in [4]; 103% in [5]; 95.2% in [6]. Besides, the growth in assay [7] was 69%; in assay [8], 89.8%; in assay [9] it was 87.7%; in assay [10] it was 86.4%; in assay [11], 80.3%; in assay [12], 74.9%. For the same molecule, the growth in assay [13] was 92.7%; in [14], 100%; in assay [15], 80.4%; in assay [16], 98.2%; in [17] it was 91.2%; in [18] it was 97.4%. Moreover, the values for the growth in assay [19] and in [20] were 80.5% and 91.9%, respectively.
Consider `C=C1C(=O)O[C@H]2[C@H]1CC/C(Cn1cc(-c3ccc(N)cc3)nn1)=C\CC[C@@]1(C)O[C@@H]21`, for which the growth in [1] was 41.9%; in [2] it was -19.9% (active); in [3], -7.63% (active); in assay [4], -74.3% (active); in assay [5], 17.9%; in assay [6], 3.22% (active). In addition, the growth was 16.7% in assay [7]; 44.1% in assay [8]; -17.7% (active) in assay [9]; 5.77% (active) in [10]; 7.69% (active) in assay [11]; -8.22% (active) in assay [12]. The growth in [13] was -5.97% (active); in assay [14] it was 38.4%; in assay [15], 13.6%; in assay [16], 83.8%; in assay [17], 18.4%; in assay [18], -30.7% (active). Also, the growth in assay [19] was 62.4%; in assay [20], 69.8%.
Consider `CCCn1c(=S)sc2c(Cl)nc(C)nc21`, for which the growth was 1.85% (active) in assay [1]; 106% in assay [2]; 113% in [3]; 103% in [4]; 137% in assay [5]; 83.1% in [6]. In addition, the growth was 63.8% in assay [7]; 98.5% in [8]; 72% in assay [9]; 116% in [10]; 123% in assay [11]; 99.1% in assay [12]. Further, the growth in [13] is 105%; in assay [14], 109%; in assay [15], 85.5%; in [16] it was 90.5%; in assay [18], 88.6%; in [19], 36.8%. Further, in [20], the growth is 106%.
Consider `O=C(OCCCCOC(=O)n1cnc2ccccc21)n1cnc2ccccc21`, for which the growth in assay [1] is 101%; in assay [2], 98.7%; in assay [3], 96%; in [4] it was 78.9%; in [5], 110%; in assay [6], 101%. Further, the growth was 93.2% in [7]; 89.3% in [8]; 101% in assay [9]; 86.2% in assay [10]; 84.6% in assay [11]; 102% in assay [12]. The growth in assay [13] was 99.7%; in [14], 103%; in assay [15] it was 105%; in assay [16] it was 98.9%; in assay [17], 102%; in assay [18] it was 108%. For the same molecule, the growth in assay [19] was 90.2%; in [20], 105%.
On to `CN(C)C/C=C/C(=O)Nc1cc2c(Nc3ccc(F)c(Cl)c3F)ncnc2cc1OCCOC(F)F`, for which the growth in [1] is 44.1%; in assay [2], 12.4%; in assay [3], 2.22% (active); in assay [4], 4.31% (active); in assay [5] it was 9.78% (active); in assay [6] it was -7.73% (active). For the same molecule, the growth in [7] is -15.3% (active); in [8], -47.7% (active); in assay [9], 26.3%; in assay [10], 4.26% (active); in [11] it was 14.8%; in assay [12], 11.4%. The growth in [13] is 26.6%; in [14] it was 26.6%; in [15], 16%; in assay [16], 0.142% (active); in [17], -15.6% (active); in assay [18], -15.4% (active). Further, the growth in [19] is -19.2% (active); in [20], 20.1%.
In the case of `C=C1C(=O)O[C@H]2[C@H]1CC/C(COC(=O)NCCc1ccc(Br)cc1)=C\CC[C@@]1(C)O[C@@H]21`, the growth was 57.8% in [1]; 57.3% in assay [2]; 16.8% in assay [3]; -20.5% (active) in [4]; 25.9% in [5]; -60.1% (active) in assay [6]. In addition, the growth in [7] is 22.6%; in assay [8], 79.1%; in assay [9], 4% (active); in assay [10], -19.1% (active); in assay [11], -4.11% (active); in [12] it was 2.82% (active). Further, the growth in assay [13] is 7.1% (active); in [14], 39.6%; in [15], 30%; in assay [16] it was 97.2%; in assay [18] it was -71.8% (active); in assay [19], 22.9%. In addition, the growth in assay [20] was 58.4%.
